Compound activity from PubChem.
Hits are enriched below; roughly 1.9% of the tested compounds scored in any of these assays.
PP5 primary: PP5 (human) phosphatase inhibition | purified PP5c, OMFP substrate fluorescence | inhibition, % at 6.7 µM | 0.18% of 320,000 active | AID 1987;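 active means inhibition above the campaign's mean inhibition across all tested compounds plus 3 SD, cut at about 9.5% in these data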;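 further: 0% = DMSO only and 100% = 100 µM cantharidin control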
Target sequence (P53041 whole entry, looked up): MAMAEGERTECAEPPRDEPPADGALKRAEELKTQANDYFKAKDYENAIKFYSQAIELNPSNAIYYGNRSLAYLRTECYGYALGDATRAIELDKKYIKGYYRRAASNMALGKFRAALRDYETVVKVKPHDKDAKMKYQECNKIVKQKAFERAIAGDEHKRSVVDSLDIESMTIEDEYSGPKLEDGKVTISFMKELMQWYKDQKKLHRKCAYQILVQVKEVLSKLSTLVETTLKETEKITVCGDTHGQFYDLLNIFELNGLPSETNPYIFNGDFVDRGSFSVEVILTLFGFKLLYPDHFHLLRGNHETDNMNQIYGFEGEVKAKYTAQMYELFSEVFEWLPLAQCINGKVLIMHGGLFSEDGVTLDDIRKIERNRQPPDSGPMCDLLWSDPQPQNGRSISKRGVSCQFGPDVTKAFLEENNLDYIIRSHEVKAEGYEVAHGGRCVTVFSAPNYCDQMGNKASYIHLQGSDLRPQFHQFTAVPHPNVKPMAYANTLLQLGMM
ATG4B inhibitor: blocks human ATG4B protease cleavage of LC3 substrate; inhibition, % at 8.33 µM; ATG4B cleavage of LC3-PLA2, NBD-HPC fluorescence, 1 h; Q9Y4P1; 0.51% of 340,000 active; AID 504462; in the data active means inhibition above about 40%
PP1 inh: PP1-alpha (human) inhibition in PP5 counter-screen | P62136 | purified PP1alpha, OMFP fluorescence | inhibition, % at 6.7 µM | 0.9% of 320,000 active | AID 2235;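 active means inhibition above the mean inhibition of all tested compounds plus 3 SD, computed separately for each screening campaign, cut at about 15% in these data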
H9c2 protect: protects H9c2 cardiomyocytes from peroxide injury; H2O2 injury protection, ATPLite, 2 h; protection from H2O2 cell death, % at 20 µM; 0.63% of 360,000 active;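 active means compounds giving at least 50% protection of heart cells from peroxide-induced death in the single-dose screen, raw or plate-pattern-corrected value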;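 further: 0% = DMSO wells with peroxide and 100% = DMSO wells without peroxide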
ATG4B confirm: confirmation of human ATG4B inhibitors; shares compounds with ATG4B inhibitor; inhibition, % at 8.33 µM; ATG4B protease fluorescent substrate cleavage assay; AID 504757; 92% of 320 active; in the data active means inhibition above about 39%
PLA2 ctr: inhibits human PLA2, flagging false ATG4B inhibitors; purified PLA2, NBD-C6-HPC fluorescence, 45 min; 66% of 1,600 active; AID 588402; shares compounds with ATG4B inhibitor; inhibition, % at 8.33 µM; in the data active means inhibition above about 50%
* marks the source's active call; other numbers are inactive results; x = not tested or not shown.

SMILES	PP5 primary	ATG4B inhibitor	PP1 inh	H9c2 protect	PLA2 ctr	others
O=C1c2ccccc2NC(c2ccc(-c3ccccc3F)o2)N1O (centres undefined)	0	-3	2	47	x
COc1ccc(Cl)cc1NC(=O)CN1C(=O)NC2(CCCC2)C1=O	-1	5	3	-5	x
CCN1C[C@@H]2[C@@H]3C(=O)N(C)C(=O)[C@@H]3[C@](Cc3ccccc3)(C(=O)OC)N2C1=NC1CCCCC1	x	2	x	4	x
CCOC(=O)C1CCCCN1Cc1ccc(-c2ccccc2)cc1 (centres undefined)	x	7	x	-7	x
CCOC(=O)c1c(C)nc2c(c1-c1ccccc1)C(=O)c1ccccc1-2	5	79*	1	18	71*
O=C(Nc1ccn(CCCNCC(c2ccccc2)c2ccccc2)c(=O)n1)OCc1ccccc1	x	x	x	1	x
Cc1ccc(OCc2nnc(SCC(=O)c3cccs3)n2-c2ccccc2)cc1C	4	62*	11	-5	78*
CCN(CC(=O)NC(C)(C)C)C(=O)c1cccc(S(=O)(=O)N2CC3(C)CC2CC(C)(C)C3)c1 (centres undefined)	x	x	x	3	x
Cc1cccc(NC(=O)COC(=O)c2ccccc2-c2nc3ccccc3s2)c1C	4	48*	5	3	51*
COc1cccc(-c2ccc3ncnc(NCc4cccc(C)c4)c3c2)c1	2	40*	-2	-3	50
C[C@H](NS(=O)(=O)c1c(Cl)cccc1Cl)C(=O)NNC(=O)COc1ccccc1F	x	-4	x	-2	x
COc1ccc(C)cc1S(=O)(=O)N(CC(=O)Nc1cccc([N+](=O)[O-])c1)c1cc(C)cc(C)c1	2	83*	-1	-3	86*
Cc1ccccc1CNC(=O)c1ccc(CSCc2ccccc2)cc1	6	49*	6	-5	68*
CCc1cc(=O)[nH]c(-n2[nH]c(-c3ccccc3)cc2=O)n1	-1	-3	-1	6	x
Cc1ccccc1S(=O)(=O)Nc1nc2ccccc2nc1N1CCc2ccccc2C1	0	43*	5	-8	29	ATG4B confirm=62*
O=C(c1ccc2c(=O)n(C3CCCC3)c(=S)[nH]c2c1)N1CCCCCC1	2	62*	4	-12	65*
CS(=O)(=O)Nc1ccc(C2=NN(C(=O)C3CCCCC3)C(c3cccs3)C2)cc1 (centres undefined)	-3	77*	-1	-4	81*
COc1cc(OC)cc(C(=O)NNC(=O)c2ccc3ccccc3n2)c1	x	-4	x	44	x
O=C(O)c1cc(N/N=C2/CC(c3ccccc3)Oc3ccccc32)ccc1Cl (centres undefined)	-1	49*	1	9	40	ATG4B confirm=59*
CCOC(=O)C1=CN(Cc2ccco2)S(=O)(=O)N(CC)C1c1cccc(OC)c1 (centres undefined)	x	10	x	-5	x
CC1CN(S(=O)(=O)c2ccc(C(=O)Nc3nnc(-c4ccco4)o3)cc2)CC(C)O1 (centres undefined)	-1	-3	5	11	x
Cc1nc2sccn2c(=O)c1S(=O)(=O)Nc1ccc(N2CCN(S(C)(=O)=O)CC2)cc1	2	-2	-5	15	x
CCC1=NN(C(=O)c2cccc(Br)c2)C(O)(c2ccc(Br)cc2)C1 (centres undefined)	4	43*	1	-22	47	ATG4B confirm=58*
O=C(O)c1cc(Cl)c(Cl)cc1C(=O)N(Cc1ccccc1)Cc1ccccc1	0	43*	1	6	52*
NC(=O)c1ccc(NCC2COc3ccccc3O2)c([N+](=O)[O-])c1 (centres undefined)	3	82*	-2	-7	79*
SMILES	PP5 primary	ATG4B inhibitor	PP1 inh	H9c2 protect	PLA2 ctr	others
COc1ccc(NC(=O)Nc2cccc3ccccc23)cc1S(N)(=O)=O	4	-13	-6	4	x
CCOC(=O)Nc1ccc2c(CNC(C)c3ccccc3OC)cc(=O)oc2c1 (centres undefined)	0	-3	0	-4	x
O=C(Nc1nnc(SCc2ccccc2Cl)s1)C1COc2ccccc2O1 (centres undefined)	0	40	2	-6	x
Cc1ccc(-n2cc(CCCCCCCCC(=O)O)nn2)cc1	-1	-11	-4	6	x
CC(C)(C)C(=O)OCCNc1nc(-c2ccccc2)nc2ccccc12	6	54*	2	-6	63*
Oc1ccc(-c2csc(Nc3ccc4c(c3)OCO4)n2)c(O)c1	x	42*	x	-12	59*
O=C(Cn1cccc1C(=O)c1ccccc1)NCCC1=CCCCC1	1	43*	0	-10	42	ATG4B confirm=62*
Cc1nn(Cc2c(F)c(F)c(F)c(F)c2F)c(C)c1NC(=O)c1ccc(COc2ccccc2Cl)cc1	x	8	x	-10	x
COc1ccccc1NS(=O)(=O)c1cccc(N=C2N=C(N)c3ccccc32)c1	1	54*	-3	-1	57*
O=C(c1ccccc1)c1ccc(N2CCOCC2)cc1	x	1	x	-11	x
COc1ccc(S(=O)(=O)Nc2cccc(SC)c2)cc1C(=O)N1CCOCC1	0	-3	1	-4	x
CCN(CC)c1nc(N)c2c(N)n(-c3ccccc3C)c(=S)c(C#N)c2c1C#N	8	54*	12	3	70*
CC(=O)c1cccc(NC(=O)c2cccc3c(-c4cccc(C(N)=O)c4)coc23)c1	x	x	x	6	x
Cc1cc(=O)[nH]c(SCC(=O)NN(c2ccccc2)c2ccccc2)n1	1	-4	0	0	x
N#C/C(=C\c1coc2ccc(O)cc2c1=O)C(=O)Nc1nc2ccccc2s1	-20	54*	11	19	38
CCOC(=O)c1c(C)nc2sc(C(N)=O)c(N)c2c1-c1ccccc1	3	54*	-6	46	61*
COc1cccc(Cn2cc(-c3cccc(C(F)(F)F)c3)nn2)c1	4	50*	1	-6	68*
Cc1ccccc1/C(N)=N/OC(=O)N1c2ccccc2Sc2ccccc21	3	54*	5	0	60*
COC(=O)C(Cc1ccc(O)cc1)NC(=O)NC12CC3CC(CC(C3)C1)C2 (centres undefined)	0	2	0	-6	x
CCOc1cc(C)c(C(C)C)cc1S(=O)(=O)n1cnc(C)c1	0	-1	0	-4	x
COc1ccc(S(=O)(=O)NCC2CCCN(CC(C)(C)C)C2)cc1 (centres undefined)	1	-10	-2	-16	x
COc1ccc(NC(=O)CCNC(=O)c2ccco2)cc1Cl	0	0	-2	-3	x
Nc1c(Cl)cc(C2=NCCn3c2c2ccc(C(F)(F)F)cc2[n+]3[O-])cc1Cl	1	-8	0	1	x
O=C(Nc1ccc(S(=O)(=O)NC2=NCCCCC2)cc1)c1ccc(Cl)c([N+](=O)[O-])c1	x	-7	x	-13	x
